Screening results deposited in PubChem by National Center for Advancing Translational Sciences (NCATS).
The sample as a whole holds a higher share of hits than the screen did.
AmpC inh no detg: blocks E. coli AmpC beta-lactamase in detergent-free assay; AmpC nitrocefin hydrolysis, absorbance 480 nm, 0.0001% Triton; Potency, µM (titrated, usually from 57.1 µM), usual class: inhibitors; actives 0.52% (n = 330,000); AID 485341; further: nearly all actives have a fitted effect of over 20% in size
Target sequence (P00811 whole entry, looked up): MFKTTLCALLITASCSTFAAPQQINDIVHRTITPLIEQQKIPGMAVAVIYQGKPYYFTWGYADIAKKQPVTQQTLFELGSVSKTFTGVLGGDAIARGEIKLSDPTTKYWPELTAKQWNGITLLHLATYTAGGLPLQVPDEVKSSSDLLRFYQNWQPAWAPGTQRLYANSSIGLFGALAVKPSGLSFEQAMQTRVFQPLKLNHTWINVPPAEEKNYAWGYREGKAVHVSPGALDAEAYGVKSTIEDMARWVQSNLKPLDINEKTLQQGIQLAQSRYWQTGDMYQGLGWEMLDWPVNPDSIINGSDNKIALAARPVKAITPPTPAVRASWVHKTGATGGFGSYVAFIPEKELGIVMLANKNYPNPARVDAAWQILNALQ
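20 mM phosphate pH 7.0 + 0.01% (detergent screen) or 0.0001% Triton X-100; 5.3 nM AmpC reagent; cpd preinc 15 min RT; nitrocefin (800 uM stock) to start; A480 q20 s × 4 min; Activity was normalised to no-enzyme and no-compound control wells.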
AMA1 RON2 block: disrupts binding of P. falciparum AMA1 to RON2 | actives 0.2% (n = 360,000) | Potency, µM (highest dose often 58.2 µM), usual class: inhibitors | AlphaScreen AMA1-biotinylated RON2 peptide binding; further: nearly all actives have a fitted effect of over 45% in size
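AMA1 (3D7) with his tag at 25 nM final met compounds first, then biotinylated RON2 peptide at 25 nM; detection used donor plus acceptor beads, 10 µg/mL apiece, read by AlphaScreen after 30 min at room temperature.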
Shiga toxin inh: blocks Shiga toxin action in Vero cells. Vero cells, Shiga toxin protein synthesis inhibition reporter. actives 9.2% (n = 290,000). inhibition, % at 38.7 µM; in the data active means inhibition mostly above about 28%, no sharp cut-off; inactive means mostly below about 43%
Cycloheximide cs: counter-screen for Shiga toxin inhibitors: cycloheximide protein synthesis inhibition. cell reporter, cycloheximide protein synthesis inhibition counterscreen. actives 12% (n = 300,000). max response, %; in the data active means max response mostly above about 13%, no sharp cut-off; inactive means mostly below about 14%; further: read at 38.3 µM for the half of the compounds with a filed dose
SARS PLpro yeast: blocks SARS-CoV papain-like protease in a yeast assay | S. cerevisiae expressing SARS-CoV PLpro, growth rescue | Potency, µM (doses to about 32.9 µM), hits mostly activators | actives 0.19% (n = 330,000); calls by dose curve; further: nearly all actives have a fitted effect of over 55% in size
AmpC inh detg: inhibitors of E. coli AmpC beta-lactamase with detergent. actives 0.041% (n = 370,000). Potency, µM (titrated, usually from 114 µM), actives largely listed as inhibitors. AmpC hydrolysis of nitrocefin, absorbance 480 nm, 0.01% Triton. AID 485294; further: nearly all actives have a fitted effect of over 25% in size
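20 mM phosphate pH 7.0 + 0.01% (detergent screen) or 0.0001% Triton X-100; 5.3 nM AmpC reagent; cpd preinc 15 min RT; nitrocefin (800 uM stock) to start; A480 q20 s × 4 min; Activity was normalised to no-enzyme and no-compound control wells.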
Of the large screens only hits and unclear results are named; the others gave an inactive call. Unless noted, the call rests on the fitted dose curve; in most records, active means well fitted curve in the direction sought with a large enough effect; inconclusive means small, poorly fitted or top-dose-only effect, or another doubt; inactive means no such curve, though single readings can be large; an effect the other way counts as inactive or inconclusive.

COc1cc(/C=C(\C#N)C(=O)N2CCOCC2)ccc1OCc1ccccc1	none
O=C(O)c1ccc(N2Cc3ccccc3C2)cc1O	Shiga toxin inh 56, Cycloheximide cs 29
COc1ccc(/C=N/Nc2nnc(-c3ncc[nH]3)c3ccccc23)cc1	Shiga toxin inh 78, Cycloheximide cs 25
Cc1ccc(CSc2nnc(-c3cccc(S(=O)(=O)N4CCOCC4)c3)n2CC(C)C)cc1	AmpC inh detg inconclusive
O=C(O)c1ccc(COc2ccccc2Cl)cc1	Shiga toxin inh 145.2, Cycloheximide cs 28.5
COc1cccc(NC(=O)CCN2C(=O)C3CC=CCC3C2=O)c1 (stereo not given)	Shiga toxin inh 73.3, Cycloheximide cs 49.2
COc1ccc(-n2c(Cc3cccn3C)nnc2SCC(=O)N2CCOCC2)cc1	AmpC inh detg inconclusive
COC(=O)c1c(-c2ccccc2)csc1NC(=O)C1CC=CCC1C(=O)O (stereo not given)	AmpC inh detg inconclusive
Cc1ccccc1C(=O)Nc1ccc(N2CCOCC2)nc1	Shiga toxin inh 58, Cycloheximide cs 30
CCc1ccc(C(=O)COC(=O)CNC(=O)c2ccco2)cc1	none
CC(C)c1ccc(N2C(=O)NC(=O)/C(=C/C=C/c3ccco3)C2=O)cc1	AmpC inh detg inconclusive
COc1ccc(C(=O)Nc2ccc3[nH]ncc3c2)cc1OC	none
Cc1cnc(NC(=O)C2CC=CCC2)s1 (stereo not given)	Shiga toxin inh 45, Cycloheximide cs 24
O=C1N=C(N2CCOCC2)S/C1=C\c1ccncc1	none
Cc1ccc(N2C(=O)N(CC(=O)Nc3ccccc3C)C(=O)C2C)cc1 (stereo not given)	Shiga toxin inh 18, Cycloheximide cs 20
Cc1ccc(C(=O)NCc2ccccn2)cc1Cl	Shiga toxin inh 36, Cycloheximide cs 25
C#CCn1cnc2c(cnn2-c2ccc(C)c(C)c2)c1=O	Shiga toxin inh 141, Cycloheximide cs 35
Cn1ccnc1SCC(=O)Nc1ccc(Oc2ccccc2)cc1	Cycloheximide cs 24, AmpC inh detg inconclusive
COc1ccc(C(=O)OCC(=O)NC(=O)NCc2ccccc2)cc1[N+](=O)[O-]	none (no result: Shiga toxin inh, Cycloheximide cs)
O=C(CSCCSCC(=O)c1ccco1)c1ccco1	Cycloheximide cs 13 (no result: AMA1 RON2 block)
COc1ccc2c(CN3CC=C(c4ccccc4)CC3)cc(=O)oc2c1	Cycloheximide cs 29
CC(NC(=O)C1CCCN1S(=O)(=O)c1cccc2cccnc12)c1ccccc1 (stereo not given)	none
COCC(=O)Nc1ccc(N2CCN(c3ccccc3)CC2)c(F)c1	none
CCC1=NN2C(=N)/C(=C/c3ccc(OS(=O)(=O)c4ccccc4)cc3)C(=O)N=C2S1	AmpC inh no detg 28µM
COc1ccc(C(=O)CNc2ccc3ccccc3c2)cc1	Shiga toxin inh 79, Cycloheximide cs 31, AmpC inh detg inconclusive
Cn1c(SCc2ccccc2F)nc2cccnc21	Shiga toxin inh 117, Cycloheximide cs 28
COc1cc2c(cc1OC)CN(Cc1cc(=O)oc3cc(C)c(Cl)cc13)CC2	AmpC inh no detg 10µM
COc1ccccc1NC(=O)c1cc(=O)[nH]c2ccccc12	none (no result: Shiga toxin inh)
CCCCC(=O)Nc1ccc(N2CCCC2)cc1	none (no result: AmpC inh no detg, Shiga toxin inh, Cycloheximide cs, SARS PLpro yeast, AmpC inh detg)
CCN(c1ccccc1)S(=O)(=O)c1ccc(C(=O)Nc2nnc(COC)o2)cc1	none
CCOc1ccccc1/C=N/Nc1nc(C)cc(=O)[nH]1	none
CNCCCCOc1ccc(C(C)(C)C)cc1Cl	none
Cc1ccc(C(=O)Nc2ccc(Cl)cc2C)c(Cl)c1	Shiga toxin inh 100.3, Cycloheximide cs 26.6
N#CC(C#N)=Cc1cc2ccccc2nc1N1CCCCC1	Shiga toxin inh 41, Cycloheximide cs 42
O=C(NN1C(=O)c2ccccc2NC1c1ccccn1)c1ccccc1 (stereo not given)	Shiga toxin inh 24, Cycloheximide cs 13
Cc1ccc(NCc2ccc(O)c3ncccc23)cc1	Cycloheximide cs 16
COCCCC1CCN(C(=O)C2CCC(=O)N(CCCc3ccccc3)C2)CC1 (stereo not given)	none (no result: AmpC inh no detg, Shiga toxin inh, Cycloheximide cs, SARS PLpro yeast, AmpC inh detg)
COC(=O)/C=C1\SC(=NC(=O)c2cccc([N+](=O)[O-])c2)NC1=O	none
O=C(COc1ccc(Cl)cc1)NCCSCc1ccccc1Cl	none
COc1ccc(NC(=O)c2ccc(N3CCOCC3)nc2)cc1	SARS PLpro yeast inconclusive
O=C(Nc1cccnc1)c1ccc(Cl)c(S(=O)(=O)N2CCCCCC2)c1	Cycloheximide cs 21, AmpC inh detg inconclusive
COc1cccc(-c2cc(C(=O)N/N=C/c3ccco3)c3ccccc3n2)c1	Shiga toxin inh 67, Cycloheximide cs 26
CC(C)(C)c1ccc(C(=O)O/N=C(\N)Cc2cccs2)cc1	none (no result: AmpC inh no detg, Shiga toxin inh, Cycloheximide cs, SARS PLpro yeast, AmpC inh detg)
CCOc1ccccc1NC(=O)N1CCC(n2c(C)nc3cccnc32)CC1	none (no result: AmpC inh no detg, AMA1 RON2 block, Shiga toxin inh, Cycloheximide cs, SARS PLpro yeast)
COc1ccc(OC)c(/C=N/NC(=S)NCCc2ccccc2)c1	none
CCn1cc(Br)c(C(=O)Nc2ccc(F)cc2F)n1	Shiga toxin inh 45, Cycloheximide cs 25
COc1ccccc1C(=O)Nc1ccccc1SC(=O)c1ccccc1OC	Shiga toxin inh 72, Cycloheximide cs 26
COc1cc(OC)cc(C(=O)Nc2nc(CC(=O)NCCc3ccccc3)cs2)c1	none (no result: Shiga toxin inh, Cycloheximide cs)
COc1ccc(Br)c(C(=O)OCC(=O)N2CCc3ccccc32)c1	none (no result: Shiga toxin inh, Cycloheximide cs, AmpC inh detg)
COCCn1cnc2c1c(=O)n(CC(=O)c1ccc3c(c1)OCCO3)c(=O)n2Cc1ccccc1	Cycloheximide cs 9.7
C/C(=N\NC(=O)c1ccccc1[N+](=O)[O-])c1c(O)cc(C)oc1=O	none
O=C(NCC(O)c1ccccc1)c1cccc(S(=O)(=O)N2CCOCC2)c1 (stereo not given)	none
CC12CCC(c3n[nH]c(=S)nc31)C2(C)C (stereo not given)	none
CCCCn1nc2cc(C(=O)NCc3cc(C(F)(F)F)cc(C(F)(F)F)c3)ccc2c1OC	AmpC inh no detg 5.6µM
CCC1C/C(=C\c2cccnc2)C(=O)/C(=C/c2cccnc2)C1 (stereo not given)	Cycloheximide cs 38
CCc1c(C)[nH]c(C(=O)OCc2ccccc2)c1C	Shiga toxin inh 81, Cycloheximide cs 28
CC(C)CCNC(=O)c1c(N)n(CC2CCCO2)c2nc3ccccc3nc12 (stereo not given)	none
O=C(CN1C(=O)/C(=C/c2ccccc2)Sc2ccccc21)NCCCN1CCOCC1	none
COc1ccc(CC(=O)Nc2cccc(C(=O)NN3C(=O)c4ccccc4C3=O)c2C)cc1	none
CCC(C)Oc1cc(-c2ccnc(Nc3cccc(Cl)c3)n2)ccn1 (stereo not given)	none
CNS(=O)(=O)c1ccc(NC(=O)c2ccc(Cl)cc2Cl)cc1	none
c1cn2cc(-c3ccc4c(c3)OCO4)nc2s1	Shiga toxin inh 95, Cycloheximide cs 46, AmpC inh detg inconclusive
COc1cc(SC)ccc1C(=O)Nc1ccc(Cl)cn1	Shiga toxin inh 76.9, Cycloheximide cs 32.7
C=CC[n+]1c(/C=C2\C=Cc3cc(C)ccc3N2CC)ccc2ccccc21	AMA1 RON2 block inconclusive
COc1ccccc1-n1cc(-c2ccc(C)cc2)[nH]c1=S	Shiga toxin inh 32, Cycloheximide cs 23, AmpC inh detg inconclusive
COc1ccc(C[C@H]2COC(=O)[C@@H]2Cc2ccc(OC3OC(CO)C(O)C(O)C3O)c(OC)c2)cc1OC (stereo not given in full)	none
CC(/C=C/c1ccc(OCc2ccccc2)cc1)=N\O	Shiga toxin inh 77, Cycloheximide cs 60, AmpC inh detg inconclusive
